PubChem BioAssay (NCATS)
Records with an inconclusive call do not appear. Active and inactive are the calls of the source. The call rests on the fitted dose curve; in most records, active means well fitted curve in the direction sought with a large enough effect; inconclusive means small, poorly fitted or top-dose-only effect, or another doubt; inactive means no such curve, though single readings can be large; an effect the other way counts as inactive or inconclusive.

Key:
[1] = MultiTox-Fluor Cytotoxicity Assay - LYMP1-001 - Live Cells (AID 947)
[2] = Cell Viability - LYMP1-002 - Assay at 16 hr (AID 948)
Outline: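 Acute cytotoxicity is scored as a concentration-dependent fall in intracellular ATP in a human lymphoblastoid line (LYMP1-002) after 16 hr compound exposure at 37 C, measured by luciferase luminescence.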

[3] = MultiTox-Fluor Cytotoxicity Assay - LYMP1-002 - Live Cells (AID 955);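 further: cells exposed to compound for 16 hours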
Outline: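 Cells were seeded at 2500 per well and incubated 5 hr. Compounds were then added for 16 hr at 37 C, followed by MultiTox-Fluor reagent for 60 min at room temperature and fluorescence reading of viable-cell protease signal.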

[4] = MultiTox-Fluor Cytotoxicity Assay - LYMP1-002 - Dead Cells (AID 960); further: nearly all actives have a fitted effect of over 60% in size
Outline: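 Cells were plated, rested 5 hr, then treated with compound dilution series for 16 hr at 37 C. After adding substrate reagent and 60 min at room temperature, dead-cell protease fluorescence gave concentration-response curves fitted by the Hill equation.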

[5] = MultiTox-Fluor Cytotoxicity Assay - LYMP1-003 - Dead Cells (AID 961); further: nearly all actives have a fitted effect of over 70% in size
Outline: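 Dead-cell protease release, detected as bis-AAF-R110 fluorescence at 485/520 nm, was measured in LYMP1-003 cells after 16 h compound treatment at 37 C. AC50 values came from Hill-modeled qHTS curves normalized to DMSO (0%) and 15 uM tetraoctylammonium bromide (100%).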

[6] = MultiTox-Fluor Cytotoxicity Assay - LYMP1-003 - Live Cells (AID 962);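 further: cells exposed to compound for 16 hours at 37 °C; cytotoxic hits lower the live-cell protease signal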
Outline: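 Acute cytotoxicity is scored as a drop in live-cell protease activity in human lymphoblastoid LYMP1-003 cells after 16 hr compound exposure at 37 C. AC50 values come from Hill-equation modelling of concentration-response data.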

[7] = Cell Viability - LYMP1-003 - Assay at 24 hr (AID 963)
Outline: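 Cytotoxicity is scored as a concentration-dependent fall in ATP-linked luciferase signal in human lymphoblastoid LYMP1-003 cells treated 24 hr at 37 C in complete culture medium.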

[8] = Cell Viability - LYMP1-003 - Assay at 40 hr (AID 964); further: series mostly up to about 92 µM; nearly all actives have a fitted effect of over 60% in size
Outline: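 Luminescent ATP signal (CellTiter-Glo) served as the viability read-out after 40 hr compound treatment of human lymphoblastoid LYMP1-003 cells at 37 C. Decreases in ATP were fitted with the Hill equation to give AC50.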

[9] = Cell Viability - LYMP2-003 (AID 965);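 further: cells exposed to compounds for 24 h before reading; nearly all actives have a fitted effect of over 50% in size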
Outline: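 Acute cytotoxicity is scored as a concentration-dependent drop in intracellular ATP, measured by luciferase luminescence in human lymphoblastoid cells treated for 24 hours at 37 C. AC50 values derive from Hill-equation modelling.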

[10] = Cell Viability - LYMP2-004 (AID 966); further: nearly all actives have a fitted effect of over 65% in size
Outline: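 qHTS cytotoxicity: human lymphoblastoid line, 24 hr compound treatment, 37 C, complete medium. Viability read as cellular ATP via luciferase luminescence; tetraoctylammonium bromide served as positive control.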

[11] = Cell Viability - LYMP2-009 (AID 968); further: series mostly up to about 92 µM; nearly all actives have a fitted effect of over 55% in size
[12] = Cell Viability - LYMP2-011 (AID 969); further: nearly all actives have a fitted effect of over 60% in size
Outline: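 In this qHTS cytotoxicity format, compounds are tested across concentrations on human lymphoblastoid cells in complete medium for 24 hours at 37 C. Viability is taken as cellular ATP measured by luciferase luminescence.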

[13] = Cell Viability - LYMP2-013 (AID 970); further: series mostly up to about 92 µM; nearly all actives have a fitted effect of over 55% in size
Outline: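 Cytotoxicity is scored as a concentration-dependent drop in intracellular ATP in human lymphoblastoid cells after 24 hr compound exposure at 37 C. ATP is quantified by luciferase luminescence, and AC50 values come from Hill-equation modeling.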

[14] = Cell Viability - LYMP2-015 (AID 971); further: nearly all actives have a fitted effect of over 55% in size
Outline: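 Cells are seeded at 2500 per well and incubated 5 hr at 37 C. Compounds are added across a concentration series for 24 hr at 37 C. CellTiter-Glo is added, and luminescence is read after 30 min at room temperature.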

[15] = Cell Viability - LYMP2-017 (AID 972); further: series mostly up to about 92 µM; nearly all actives have a fitted effect of over 55% in size
Outline: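 Cytotoxicity is scored as a concentration-dependent drop in cellular ATP in a human lymphoblastoid line after 24 hr treatment at 37 C. Values are AC50s from Hill-equation modelling.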

[16] = Cell Viability - LYMP2-019 (AID 973); further: nearly all actives have a fitted effect of over 55% in size
Outline: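 Cytotoxicity is scored as a concentration-dependent drop in cellular ATP after cells (2500/well) receive compound for 24 hr at 37 C. Tetraoctylammonium bromide serves as positive control.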

[17] = Cell Viability - LYMP2-021 (AID 974)
Outline: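 Loss of cellular ATP, measured with a luciferase-based CellTiter-Glo readout, serves as the toxicity signal in human lymphoblastoid cells treated for 24 hours at 37 C. Potency is reported as AC50 from a standard Hill model.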

[18] = Cell Viability - LYMP2-023 (AID 975)
Outline: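 Steps: seed 2500 human lymphoblastoid cells per well, incubate 5 hr at 37 C, add compound for 24 hr at 37 C, add CellTiter-Glo, hold 30 min at room temperature, read luminescence. AC50 derived by Hill modelling.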

[19] = Cell Viability - LYMP2-005 (AID 967); further: series mostly up to about 92 µM
Outline: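 qHTS viability screen in LYMP2-005 cells: 24 h at 37 C with compound, ATP luminescence via CellTiter-Glo, AC50 from Hill curves.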

Measured: Potency

CCCCCCC(=O)O
not listed: [19]
inactive: all other assays above

O=C(O[C@@H](C(=O)O)[C@@H](OC(=O)c1ccccc1)C(=O)O)c1ccccc1
inactive: all assays above

Oc1c(Cl)ccc(Cl)c1Cl
not listed: [1] | [8]
inactive: all other assays above

O=CNc1ccccc1
not listed: [4] | [13]
inactive: all other assays above

CCCCCCC=O
not listed: [4] | [19]
inactive: all other assays above

CCN(CC)c1cccc(O)c1
not listed: [8] | [11] | [19]
inactive: all other assays above

CCCCOCCOCCOCCCC
not listed: [7]
inactive: all other assays above

CCC(C)=O
not listed: [5] | [9] | [11] | [13] | [19]
inactive: all other assays above

CCCC(Cl)CCCC(Cl)CCC(Cl)CCC(Cl)CCC(Cl)CCCC(Cl)CCC (stereo unspecified)
not listed: [7] | [19]
inactive: all other assays above

C=CC(=O)OCCCC
not listed: [7] | [10] | [12] | [13]
inactive: all other assays above

COc1ccc(OC)cc1
not listed: [11]
inactive: all other assays above
